Records with an inconclusive call do not appear. Activity calls are given as the source filed them. The calls were made as follows: active = hit-call score of the fitted dose curve at least 0.9, where 1 is the maximum; inconclusive = response in the unintended direction; inactive = score below 0.9.
What was measured:
[1] = biological target: human Esterase Plasma (ES), BCHE (gene 590) (UniProt P06276); assay: NVS_ENZ_hES: NovaScreen (NVS) Enzymatic Assay for human Esterase Plasma (ES) (AID 2283157)
Chain of human Esterase Plasma (ES), BCHE (gene 590) (P06276 whole entry, looked up): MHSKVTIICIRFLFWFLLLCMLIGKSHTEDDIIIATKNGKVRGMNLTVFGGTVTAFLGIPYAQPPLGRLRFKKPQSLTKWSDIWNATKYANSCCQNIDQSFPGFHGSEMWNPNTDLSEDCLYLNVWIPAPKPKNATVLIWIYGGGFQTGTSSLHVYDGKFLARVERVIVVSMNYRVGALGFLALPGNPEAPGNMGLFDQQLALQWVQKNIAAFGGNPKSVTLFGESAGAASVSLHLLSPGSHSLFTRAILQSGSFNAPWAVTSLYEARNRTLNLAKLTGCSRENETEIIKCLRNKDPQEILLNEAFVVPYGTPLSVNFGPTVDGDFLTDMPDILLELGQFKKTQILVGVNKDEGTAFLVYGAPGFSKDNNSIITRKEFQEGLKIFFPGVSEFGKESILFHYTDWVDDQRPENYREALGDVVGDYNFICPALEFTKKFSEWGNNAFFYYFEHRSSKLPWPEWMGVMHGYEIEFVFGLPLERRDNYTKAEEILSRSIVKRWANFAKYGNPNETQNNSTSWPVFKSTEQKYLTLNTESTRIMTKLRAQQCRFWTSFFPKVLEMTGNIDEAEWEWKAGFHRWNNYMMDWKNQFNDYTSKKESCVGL
How it was run: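 Esterase from human plasma, cell-free, colorimetric absorbance read 0.25 h after dosing. Screened at 25 uM in duplicate, with threshold-passing chemicals run in concentration-response up to 50 uM; loss of signal fitted versus DMSO.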

[2] = biological target: Collagenase 3 (Homo sapiens) (UniProt P45452); assay: NVS_ENZ_hMMP13: NovaScreen (NVS) Enzymatic Assay for human Matrix Metalloproteinase-13 (MMP13) (AID 2283182)
How it was run: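 Recombinant MMP13 cleaving fluorescent substrate, cell-free, measured 1 h after dosing. Primary duplicate screen at 25 uM; actives tested in concentration-response up to 50 uM; loss of signal relative to DMSO.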

[3] = biological target: Histone deacetylase 3 (Homo sapiens) (UniProt O15379); assay: NVS_ENZ_hHDAC3: NovaScreen (NVS) Enzymatic Assay for human Histone Deacetylase 3 (HDAC3) (AID 2283163)
How it was run: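 Recombinant human HDAC3 with fluorescent substrate, 1 h after dosing; product separated from substrate by electrophoretic mobility shift and read by fluorescence. Primary screen at 25 uM in duplicate; actives (e.g. ≥30% inhibition) retested in concentration-response up to 50 uM.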

[4] = biological target: human MAP Kinase-Activated Protein Kinase 2 (MAPKAPK2), MAPKAPK2 (gene 9261) (UniProt P49137); assay: NVS_ENZ_hMAPKAPK2: NovaScreen (NVS) Enzymatic Assay for human MAP Kinase-Activated Protein Kinase 2 (MAPKAPK2) (AID 2283178)
How it was run: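 Cell-free recombinant human MAPKAPK2 activity measured by fluorescence with electrophoretic mobility shift separation of substrate and product, 1 hr after dosing. Loss of signal versus DMSO; primary screen at 25 uM, concentration-response up to 50 uM.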

[5] = biological target: human Mitogen-Activated Protein Kinase 1 (MAPK 1), MAPK1 (gene 5594) (UniProt P28482); assay: NVS_ENZ_hMAPK1: NovaScreen (NVS) Enzymatic Assay for human Mitogen-Activated Protein Kinase 1 (MAPK 1) (AID 2283175)
How it was run: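 Cell-free recombinant human MAPK1 enzymatic assay, fluorescence/electrophoretic mobility shift read at 1 h; loss of signal vs DMSO. Primary screen in duplicate at 25 uM; actives (e.g. ≥30% inhibition) run as concentration-response up to 50 uM.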

[6] = biological target: human Matrix Metalloproteinase-7 (MMP7), MMP7 (gene 4316) (UniProt P09237); assay: NVS_ENZ_hMMP7: NovaScreen (NVS) Enzymatic Assay for human Matrix Metalloproteinase-7 (MMP7) (AID 2283183)
How it was run: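 Cell-free fluorescence enzymatic assay read 1 h after compound addition, activity loss analyzed against DMSO. Primary duplicate testing at 25 uM; compounds meeting threshold rerun in singleton concentration-response up to 50 uM.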

[7] = biological target: human Ephrin type-A Receptor 2 (EphA2), EPHA2 (gene 1969) (UniProt P29317); assay: NVS_ENZ_hEphA2: NovaScreen (NVS) Enzymatic Assay for human Ephrin type-A Receptor 2 (EphA2) (AID 2283155)
Chain of human Ephrin type-A Receptor 2 (EphA2), EPHA2 (gene 1969) (P29317 whole entry, looked up): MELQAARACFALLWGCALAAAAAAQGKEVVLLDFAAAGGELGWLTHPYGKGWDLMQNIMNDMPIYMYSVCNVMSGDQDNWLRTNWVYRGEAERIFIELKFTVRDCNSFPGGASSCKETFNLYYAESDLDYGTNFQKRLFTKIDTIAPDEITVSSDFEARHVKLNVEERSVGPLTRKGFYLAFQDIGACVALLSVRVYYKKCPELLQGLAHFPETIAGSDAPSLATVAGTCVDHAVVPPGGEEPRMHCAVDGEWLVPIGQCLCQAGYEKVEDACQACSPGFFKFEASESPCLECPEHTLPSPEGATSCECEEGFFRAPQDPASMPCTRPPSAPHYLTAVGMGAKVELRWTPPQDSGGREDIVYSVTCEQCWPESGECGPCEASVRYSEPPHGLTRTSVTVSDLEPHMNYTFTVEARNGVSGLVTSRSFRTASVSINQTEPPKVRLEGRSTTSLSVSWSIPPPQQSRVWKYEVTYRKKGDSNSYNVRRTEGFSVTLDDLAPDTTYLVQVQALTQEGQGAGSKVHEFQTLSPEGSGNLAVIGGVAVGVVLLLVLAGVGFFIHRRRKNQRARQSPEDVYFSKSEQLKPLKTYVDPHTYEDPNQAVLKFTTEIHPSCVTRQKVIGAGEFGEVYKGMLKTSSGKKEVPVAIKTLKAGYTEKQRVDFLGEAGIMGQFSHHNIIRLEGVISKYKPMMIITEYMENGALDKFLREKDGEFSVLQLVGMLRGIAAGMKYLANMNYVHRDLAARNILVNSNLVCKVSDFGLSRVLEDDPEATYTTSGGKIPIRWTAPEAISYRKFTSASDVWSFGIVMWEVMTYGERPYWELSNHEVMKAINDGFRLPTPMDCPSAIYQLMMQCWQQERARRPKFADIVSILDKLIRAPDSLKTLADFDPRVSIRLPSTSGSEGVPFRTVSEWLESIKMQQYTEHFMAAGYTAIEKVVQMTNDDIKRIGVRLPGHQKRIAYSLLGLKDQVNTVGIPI
How it was run: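 Cell-free recombinant EphA2 kinase with specific substrate, 1 h, fluorescence with electrophoretic mobility-shift separation of substrate and product. Primary screen at 25 uM in duplicate; hits retested in singleton concentration-response up to 50 uM, referenced to DMSO.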

[8] = biological target: human LYN Proto-Oncogene, Src family Tyrosine Kinase (LynA), LYN (gene 4067) (UniProt P07948); assay: NVS_ENZ_hLynA: NovaScreen (NVS) Enzymatic Assay for human LYN Proto-Oncogene, Src family Tyrosine Kinase (LynA) (AID 2283173)
How it was run: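 Recombinant kinase with fluorescent substrate; product separated from substrate by electrophoretic mobility shift and read 1 h after dosing. Duplicate screen at 25 uM, then concentration-response up to 50 uM; activity scored as signal loss against DMSO.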

[9] = biological target: human Matrix Metalloproteinase-2 (MMP2), MMP2 (gene 4313) (UniProt P08253); assay: NVS_ENZ_hMMP2: NovaScreen (NVS) Enzymatic Assay for human Matrix Metalloproteinase-2 (MMP2) (AID 2283184)
Chain of human Matrix Metalloproteinase-2 (MMP2), MMP2 (gene 4313) (P08253 whole entry, looked up): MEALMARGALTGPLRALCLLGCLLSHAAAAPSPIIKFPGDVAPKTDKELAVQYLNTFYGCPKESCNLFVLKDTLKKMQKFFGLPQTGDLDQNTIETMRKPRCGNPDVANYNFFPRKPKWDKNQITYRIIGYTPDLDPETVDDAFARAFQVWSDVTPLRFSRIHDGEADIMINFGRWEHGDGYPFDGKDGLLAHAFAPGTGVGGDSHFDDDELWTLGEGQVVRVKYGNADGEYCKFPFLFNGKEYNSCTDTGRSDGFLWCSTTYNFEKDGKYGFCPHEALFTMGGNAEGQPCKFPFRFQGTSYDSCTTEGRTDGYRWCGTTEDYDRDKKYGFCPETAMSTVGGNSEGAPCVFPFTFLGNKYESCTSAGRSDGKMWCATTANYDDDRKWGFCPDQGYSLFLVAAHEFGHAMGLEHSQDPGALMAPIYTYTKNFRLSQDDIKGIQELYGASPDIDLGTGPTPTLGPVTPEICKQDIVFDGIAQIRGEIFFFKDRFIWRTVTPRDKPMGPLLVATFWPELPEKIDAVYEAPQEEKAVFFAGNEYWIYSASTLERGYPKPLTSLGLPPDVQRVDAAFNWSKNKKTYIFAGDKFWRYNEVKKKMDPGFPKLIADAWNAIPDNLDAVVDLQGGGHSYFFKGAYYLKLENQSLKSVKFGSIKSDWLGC
How it was run: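 Cell-free recombinant MMP2 activity with a fluorescent substrate, read 1 h after dosing. Primary screen in duplicate at 25 uM; actives then run in concentration series; loss of signal fitted versus DMSO.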

[10] = biological target: human FYN Proto-Oncogene, Src family Tyrosine Kinase (Fyn), FYN (gene 2534) (UniProt P06241); assay: NVS_ENZ_hFyn: NovaScreen (NVS) Enzymatic Assay for human FYN Proto-Oncogene, Src family Tyrosine Kinase (Fyn) (AID 2283161)
Chain of human FYN Proto-Oncogene, Src family Tyrosine Kinase (Fyn), FYN (gene 2534) (P06241 whole entry, looked up): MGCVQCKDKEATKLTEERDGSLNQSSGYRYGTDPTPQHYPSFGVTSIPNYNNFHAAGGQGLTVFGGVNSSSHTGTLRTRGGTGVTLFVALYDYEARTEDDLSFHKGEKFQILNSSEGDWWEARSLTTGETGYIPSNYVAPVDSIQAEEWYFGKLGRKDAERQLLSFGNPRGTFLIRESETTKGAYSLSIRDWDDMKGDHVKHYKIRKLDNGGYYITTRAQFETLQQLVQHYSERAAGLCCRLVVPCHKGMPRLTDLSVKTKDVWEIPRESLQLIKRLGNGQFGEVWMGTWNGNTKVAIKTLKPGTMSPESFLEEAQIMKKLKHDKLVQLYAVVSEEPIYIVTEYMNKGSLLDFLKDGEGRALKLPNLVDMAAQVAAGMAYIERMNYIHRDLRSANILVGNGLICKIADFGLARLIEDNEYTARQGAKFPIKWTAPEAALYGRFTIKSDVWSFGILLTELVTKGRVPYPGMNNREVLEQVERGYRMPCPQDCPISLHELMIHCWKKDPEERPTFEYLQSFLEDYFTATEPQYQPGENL
How it was run: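 Recombinant enzyme with fluorescent substrate, product separated by electrophoretic mobility shift; read 1 h after dosing. Duplicate 25 uM single-point screen, actives retested in concentration series; loss of signal vs DMSO.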

[11] = biological target: human Insulin Receptor (InsR), INSR (gene 3643) (UniProt P06213); assay: NVS_ENZ_hInsR: NovaScreen (NVS) Enzymatic Assay for human Insulin Receptor (InsR) (AID 2283168)
How it was run: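 Fluorescent substrate phosphorylation by recombinant kinase, product resolved by electrophoretic mobility shift, read 1 h after dosing. Screened in duplicate at 25 uM; hits (e.g., 30% inhibition) run in concentration-response to 50 uM; DMSO as baseline.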

[12] = biological target: human MET Proto-Oncogene, Receptor Tyrosine Kinase (MET), MET (gene 4233) (UniProt P08581); assay: NVS_ENZ_hMet: NovaScreen (NVS) Enzymatic Assay for human MET Proto-Oncogene, Receptor Tyrosine Kinase (MET) (AID 2283180)
How it was run: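 Cell-free MET kinase assay using recombinant protein and fluorescent substrate, with mobility-shift separation; read 1 h after dosing. Primary duplicate at 25 uM; actives in singleton concentration-response to 50 uM maximum. Signal loss versus DMSO.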

[13] = biological target: human Ephrin type-A Receptor 1 (EphA1), EPHA1 (gene 2041) (UniProt P21709); assay: NVS_ENZ_hEphA1: NovaScreen (NVS) Enzymatic Assay for human Ephrin type-A Receptor 1 (EphA1) (AID 2283158);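 also: activity is signal loss versus DMSO meaning EphA1 kinase inhibition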
Chain of human Ephrin type-A Receptor 1 (EphA1), EPHA1 (gene 2041) (P21709 whole entry, looked up): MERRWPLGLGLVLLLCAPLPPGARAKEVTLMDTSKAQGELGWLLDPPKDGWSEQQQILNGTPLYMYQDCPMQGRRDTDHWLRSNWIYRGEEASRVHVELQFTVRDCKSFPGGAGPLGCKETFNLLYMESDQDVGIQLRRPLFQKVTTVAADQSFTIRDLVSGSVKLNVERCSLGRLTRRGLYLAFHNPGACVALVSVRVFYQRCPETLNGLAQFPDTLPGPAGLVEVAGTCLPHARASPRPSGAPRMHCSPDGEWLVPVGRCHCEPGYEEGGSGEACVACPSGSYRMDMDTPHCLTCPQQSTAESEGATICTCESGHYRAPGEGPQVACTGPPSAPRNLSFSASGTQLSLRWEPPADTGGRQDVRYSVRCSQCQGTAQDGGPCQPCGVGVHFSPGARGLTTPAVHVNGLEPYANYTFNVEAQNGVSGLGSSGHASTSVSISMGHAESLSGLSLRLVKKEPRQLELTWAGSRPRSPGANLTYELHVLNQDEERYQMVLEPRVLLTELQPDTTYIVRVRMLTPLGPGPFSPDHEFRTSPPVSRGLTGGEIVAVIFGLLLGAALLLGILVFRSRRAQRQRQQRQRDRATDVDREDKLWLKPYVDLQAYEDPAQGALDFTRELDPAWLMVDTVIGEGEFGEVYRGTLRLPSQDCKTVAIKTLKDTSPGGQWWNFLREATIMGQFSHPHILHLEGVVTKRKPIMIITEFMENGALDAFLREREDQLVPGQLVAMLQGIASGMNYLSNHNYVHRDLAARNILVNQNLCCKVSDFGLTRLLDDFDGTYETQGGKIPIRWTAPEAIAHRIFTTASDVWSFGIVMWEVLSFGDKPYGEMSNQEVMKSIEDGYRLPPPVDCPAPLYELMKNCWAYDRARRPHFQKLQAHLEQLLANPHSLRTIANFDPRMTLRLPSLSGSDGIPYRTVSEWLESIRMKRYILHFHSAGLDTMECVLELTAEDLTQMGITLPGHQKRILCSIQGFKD
How it was run: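 Here the EphA1 protein is recombinant and the substrate fluorescent, with electrophoretic separation before fluorescence detection at 1 hour. Signal loss against DMSO defines activity; plate controls included; follow-up concentration series reach 50 uM.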

[14] = biological target: human Fibroblast Growth Factor Receptor 1 (FGFR1), FGFR1 (gene 2260) (UniProt P11362); assay: NVS_ENZ_hFGFR1: NovaScreen (NVS) Enzymatic Assay for human Fibroblast Growth Factor Receptor 1 (FGFR1) (AID 2283159)
Chain of human Fibroblast Growth Factor Receptor 1 (FGFR1), FGFR1 (gene 2260) (P11362 whole entry, looked up): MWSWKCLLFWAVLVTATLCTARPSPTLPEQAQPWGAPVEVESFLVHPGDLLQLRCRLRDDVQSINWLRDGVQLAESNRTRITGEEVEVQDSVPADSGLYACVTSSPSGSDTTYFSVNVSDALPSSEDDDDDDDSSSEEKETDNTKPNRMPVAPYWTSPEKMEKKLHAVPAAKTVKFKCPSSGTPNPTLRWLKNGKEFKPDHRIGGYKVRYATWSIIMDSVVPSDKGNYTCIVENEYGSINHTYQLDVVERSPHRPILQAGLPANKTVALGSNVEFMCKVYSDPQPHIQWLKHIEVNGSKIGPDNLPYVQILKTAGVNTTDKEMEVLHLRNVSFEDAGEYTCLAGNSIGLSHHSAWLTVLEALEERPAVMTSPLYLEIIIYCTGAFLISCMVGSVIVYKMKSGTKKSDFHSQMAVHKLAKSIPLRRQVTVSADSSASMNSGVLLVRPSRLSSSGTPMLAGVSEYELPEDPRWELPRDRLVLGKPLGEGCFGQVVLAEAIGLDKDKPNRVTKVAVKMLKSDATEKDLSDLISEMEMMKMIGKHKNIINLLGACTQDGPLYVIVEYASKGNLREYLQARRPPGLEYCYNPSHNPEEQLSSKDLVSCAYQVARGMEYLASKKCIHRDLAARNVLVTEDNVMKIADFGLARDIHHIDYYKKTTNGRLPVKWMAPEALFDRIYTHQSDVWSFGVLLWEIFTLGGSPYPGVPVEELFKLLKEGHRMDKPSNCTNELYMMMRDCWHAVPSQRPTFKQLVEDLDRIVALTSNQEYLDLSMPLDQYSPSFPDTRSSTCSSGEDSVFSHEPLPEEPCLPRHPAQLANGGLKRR
How it was run: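 Cell-free recombinant kinase with fluorescent substrate, product separated by electrophoretic mobility shift; read 1 hour after dosing, loss of signal relative to DMSO. Initial screen in duplicate at 25 uM, actives followed in concentration series.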

[15] = biological target: Protein deacetylase HDAC6 (Homo sapiens) (UniProt Q9UBN7); assay: NVS_ENZ_hHDAC6: NovaScreen (NVS) Enzymatic Assay for human Histone Deacetylase 6 (HDAC6) (AID 2283164)
How it was run: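 Recombinant human HDAC6 with fluorescent substrate, 1 h; product separated from substrate by electrophoretic mobility shift. Primary screen in duplicate at 25 uM; actives retested singly in concentration-response up to 50 uM, fitted relative to DMSO.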

[16] = biological target: human IkappaB Kinase alpha (IKKa), CHUK (gene 1147) (UniProt O15111); assay: NVS_ENZ_hIKKa: NovaScreen (NVS) Enzymatic Assay for human IkappaB Kinase alpha (IKKa) (AID 2283167)
How it was run: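 Cell-free recombinant human IKKa with fluorescent substrate, product separated by electrophoretic mobility shift; read 1 hour after dosing. Primary screen duplicate at 25 uM, actives then concentration-response up to 50 uM; loss of signal relative to DMSO.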

[17] = biological target: human c-Jun N-terminal Kinases (JNK2), MAPK9 (gene 5601) (UniProt P45984); assay: NVS_ENZ_hJNK2: NovaScreen (NVS) Enzymatic Assay for human c-Jun N-terminal Kinases (JNK2) (AID 2283171)
How it was run: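 Cell-free recombinant human JNK2 activity assay; fluorescent substrate and product separated by electrophoretic mobility shift, read 1 h after dosing. Primary duplicate screen at 25 uM; actives run in concentration-response up to 50 uM, relative to DMSO.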

[18] = biological target: Mitogen-activated protein kinase 3 (Homo sapiens) (UniProt P27361); assay: NVS_ENZ_hMAPK3: NovaScreen (NVS) Enzymatic Assay for human Mitogen-Activated Protein Kinase 3 (MAPK 3) (AID 2283177)
Chain of Mitogen-activated protein kinase 3 (Homo sapiens) (P27361 whole entry, looked up): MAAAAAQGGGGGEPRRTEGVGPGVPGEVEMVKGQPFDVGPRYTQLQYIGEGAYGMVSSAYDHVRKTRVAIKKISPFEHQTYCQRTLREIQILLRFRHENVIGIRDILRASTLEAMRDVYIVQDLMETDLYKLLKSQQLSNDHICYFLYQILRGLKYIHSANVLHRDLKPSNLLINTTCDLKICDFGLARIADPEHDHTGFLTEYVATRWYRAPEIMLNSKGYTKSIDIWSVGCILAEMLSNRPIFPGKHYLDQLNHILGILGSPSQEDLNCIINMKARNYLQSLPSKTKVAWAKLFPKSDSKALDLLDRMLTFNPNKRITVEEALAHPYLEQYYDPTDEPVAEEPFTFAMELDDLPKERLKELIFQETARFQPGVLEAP
How it was run: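 Cell-free enzymatic assay with recombinant protein and specific substrate; fluorescence and electrophoretic mobility shift read-out 1 h after dosing. Primary screen duplicate at 25 uM; actives then run in concentration-response up to 50 uM, loss of signal versus DMSO.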

[19] = biological target: human Matrix Metalloproteinase-1 (MMP1), MMP1 (gene 4312) (UniProt P03956); assay: NVS_ENZ_hMMP1: NovaScreen (NVS) Enzymatic Assay for human Matrix Metalloproteinase-1 (MMP1) (AID 2283181)
How it was run: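 Human MMP1 enzyme activity measured by fluorescence 1 h after dosing, cell-free, with a specific substrate. Screened in duplicate at 25 uM; hits (e.g. 30% inhibition) run in concentration-response up to 50 uM; loss of signal versus DMSO.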

[20] = biological target: human Janus Kinase 2 (Jak2), JAK2 (gene 3717) (UniProt O60674); assay: NVS_ENZ_hJak2: NovaScreen (NVS) Enzymatic Assay for human Janus Kinase 2 (Jak2) (AID 2283169)
How it was run: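 Cell-free recombinant human JAK2 enzyme activity assay, fluorescence/electrophoretic mobility shift read 1 h after dosing. Screened in duplicate at 25 uM, then concentration-response up to 50 uM; activity as signal loss relative to DMSO.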

[Cl-].[Cl-].[Hg+2]
AC50 [1]: 20.9 µM (active)

CN(C)[C@@H]1C(=O)C(C(N)=O)=C(O)[C@@]2(O)C(=O)C3=C(O)c4c(O)cccc4[C@@](C)(O)[C@H]3C[C@@H]12
outcome [1]: inactive | outcome [2]: inactive

Nc1ccc(Cl)cc1N
outcome [1]: inactive | outcome [3]: inactive | outcome [4]: inactive

O=C(Nc1ccccc1)c1ccccc1I
outcome [1]: inactive | outcome [5]: inactive | outcome [2]: inactive | outcome [6]: inactive

CN(C)C(=O)Nc1ccc(Cl)cc1
outcome [7]: inactive | outcome [1]: inactive | outcome [8]: inactive | outcome [5]: inactive | AC50 [9]: 17.9 µM (active)

CNC(=O)Oc1cccc2c1OC(C)(C)C2
AC50 [1]: 27.3 µM (active) | outcome [10]: inactive | outcome [9]: inactive

CCCCCCCCCCCCCN1CC(C)OC(C)C1 (stereo not given)
outcome [7]: inactive | outcome [1]: inactive | outcome [10]: inactive | outcome [11]: inactive

O=[N+]([O-])C(Br)(CO)CO
AC50 [1]: 32.1 µM (active) | outcome [12]: inactive

OCCCBr
outcome [13]: inactive

C1=Cc2cccc3cccc1c23
outcome [1]: inactive

CCCCCCCCOC(=O)c1ccc(C(=O)OCCCCCCCC)c(C(=O)OCCCCCCCC)c1
outcome [7]: inactive

CCN(CC)N=O
outcome [7]: inactive | outcome [14]: inactive | outcome [10]: inactive | outcome [15]: inactive | outcome [16]: inactive | outcome [4]: inactive

CCCCC(CC)COC(=O)c1ccc(C(=O)OCC(CC)CCCC)c(C(=O)OCC(CC)CCCC)c1 (stereo not given)
outcome [13]: inactive | outcome [14]: inactive

CCNS(=O)(=O)C(F)(F)C(F)(F)C(F)(F)C(F)(F)C(F)(F)C(F)(F)C(F)(F)C(F)(F)F
outcome [7]: inactive | outcome [13]: inactive | outcome [14]: inactive | outcome [3]: inactive | outcome [17]: inactive | outcome [18]: inactive | outcome [12]: inactive | outcome [6]: inactive

CCOc1cccc(C2(N3CCN(c4ccccc4)CC3)CCC(C)CC2)c1 (stereo not given)
outcome [1]: inactive | outcome [19]: inactive | AC50 [2]: 17.7 µM (active)

CCCCCCCCn1sccc1=O
outcome [13]: inactive

CC(C)(C)C(O)(CCc1ccc(Cl)cc1)Cn1cncn1 (stereo not given)
AC50 [1]: 22.7 µM (active) | outcome [9]: inactive

Cc1cccc(N)c1N
AC50 [1]: 23.1 µM (active)

c1ccc(NNc2ccccc2)cc1
AC50 [1]: 31.6 µM (active) | outcome [15]: inactive | outcome [8]: inactive

O=C(N[C@H](c1ccccc1)[C@@H]1CN2CCC1CC2)c1c(Cl)ccc(C(F)(F)F)c1Cl
AC50 [1]: 19.8 µM (active)

Oc1ccccc1Cl
outcome [7]: inactive | outcome [14]: inactive | outcome [19]: inactive | outcome [9]: inactive

CCOC(=O)[C@]1(c2ccccc2)Oc2ccccc2[C@@H]1N
AC50 [1]: 16.7 µM (active)

COc1cc(C=O)cc2c1[C@H](COC(N)=O)[C@]1(OC(C)=O)ON2C[C@H]2[C@@H]1N2C(C)=O
outcome [13]: inactive | AC50 [20]: 0.00608 µM (active) | outcome [18]: inactive

c1ccc2c(c1)-c1cccc3cccc-2c13
outcome [10]: inactive | outcome [11]: inactive

CCC[CH2][Sn]([Cl])([CH2]CCC)[CH2]CCC
outcome [10]: inactive

Cn1cc(-c2ccccc2)c(=O)c(-c2cccc(C(F)(F)F)c2)c1
outcome [3]: inactive

ClCCOCCCl
outcome [16]: inactive

Clc1ccc(Cl)c(Cl)c1
outcome [8]: inactive

C[C@]12C=CC3=C4CCC(=O)C=C4CC[C@H]3[C@@H]1CC[C@@H]2O
outcome [18]: inactive

Cc1ccc(N=C=O)cc1N=C=O
AC50 [2]: 4.21 µM (active)

— PubChem BioAssay (EPA / NIEHS)
